D1 antagonist = antagonists of human D1 dopamine receptor; HEK293 TREx D1 cells, calcium flux, dopamine EC80; stronger effect = lower value; activity change, negative = inhibition, % at 10 µM; 360,000 compounds, 3.2% hits; in the data active means activity change below about -30%; further: on the % scale 0 is the no-effect control and ±100 the full control effect
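Calcium flux readout: force-coupled, inducible Hek293 Trex D1 line, cells induced overnight at 30 C with tetracycline, dye-loaded 30–90 min at RT. Antagonism scored against EC80 dopamine challenge given 180 s after compound.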
D1 potentiator = potentiators of human D1 dopamine receptor. HEK293 TREx D1 cells, calcium flux, dopamine EC20 potentiation. P21728. AID 504651. potentiation, % at 10 µM. 360,000 compounds, 0.036% hits; in the data active means potentiation above about 30%; further: 0% is about no effect
TRHR agonist = agonists of human TRH receptor; TRHR cells, calcium flux fluo-8, FDSS agonist mode; 360,000 compounds, 0.18% hits; AID 493084; activation, % at 2 µM; further: 0% is about no effect
Target sequence (P34981 whole entry, looked up): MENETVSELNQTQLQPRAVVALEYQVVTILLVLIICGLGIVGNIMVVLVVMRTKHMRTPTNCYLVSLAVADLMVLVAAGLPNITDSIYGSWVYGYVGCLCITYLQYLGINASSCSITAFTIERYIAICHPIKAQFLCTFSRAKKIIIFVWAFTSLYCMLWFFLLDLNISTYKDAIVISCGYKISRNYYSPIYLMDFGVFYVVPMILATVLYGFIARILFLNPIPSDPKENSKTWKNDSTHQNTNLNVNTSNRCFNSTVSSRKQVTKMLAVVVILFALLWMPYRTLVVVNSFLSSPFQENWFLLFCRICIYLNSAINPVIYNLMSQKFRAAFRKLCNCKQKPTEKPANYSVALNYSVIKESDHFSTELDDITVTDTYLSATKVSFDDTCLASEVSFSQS
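TRHR-expressing cells, plated overnight in medium with 10% serum, were loaded with fluo-8 calcium dye at room temperature. After a 10 s baseline, library compound was pin-added and calcium release was recorded kinetically (ex 480/em 530) as agonist response.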
TRHR PAM = TRH receptor (human) allosteric enhancement; AID 493056; TRHR cells, fluo-8 calcium fluorescence, EC20 TRH enhancement; 360,000 compounds, 0.66% hits; P34981; enhancement, % at 2 µM; in the data active means enhancement above about 30%; further: 0% is about no effect
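Enhancer read-out: after compound pinning and an initial kinetic agonist-mode read, an EC20 of TRH (10 nM final) was injected and fluo-8 calcium signal (Ex 480/Em 530) followed at 1 s/cycle for 100 cycles in TRHR-expressing cells.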
D1 agonist = human D1 receptor agonism; P21728; HEK293 T-REx D1 cells, calcium flux, agonist mode; activation, % at 2 µM; 360,000 compounds, 1% hits; further: 0% is about no effect
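Tetracycline-induced HEK293 TREx D1 cells, force-coupled to calcium signalling, were dye-loaded with a no-wash calcium kit. Compound was pin-added after a 10 s baseline. Fluorescence was read kinetically at 1 cycle/s for 180 s, with calcium rises flagged as agonism.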
Active calls of the source: *; · = no result given. An excerpt weighted towards active compounds, which were near 4.6% of everything screened. Unless noted, no stated cut-off is given here; in the data, active means activation above about 30%; inactive means the rest.

SMILES	D1 antagonist	D1 potentiator	TRHR agonist	TRHR PAM	D1 agonist
CC(=O)Nc1ccc(NC(=O)C2(c3cccs3)CCOCC2)cc1	0	1	0	2	5
O=C(NNC(=O)c1ccccc1C(F)(F)F)c1csc(N2CCOCC2)n1	-51*	-15	2	5	1
CCc1ccc2oc(C(=O)Nc3c(C)n(C)n(-c4ccccc4)c3=O)cc(=O)c2c1	1	1	-1	7	0
COc1ccc(CN2CCC(CO)(Cc3cccc(C(F)(F)F)c3)CC2)cc1Cn1cccn1	-21	-6	0	-1	34*
Cc1ccc(S(=O)(=O)N(CC(=O)Nc2c(C)cccc2C)c2cccc(Cl)c2)cc1	-85*	1	-2	-9	1
CCOC(=O)N1CCc2c(sc3c2c(=O)n(-c2ccccc2)c(=O)n3CC(=O)Nc2ccc(OC)cc2OC)C1	6	0	0	-4	3
COCCNC(=O)CSc1nc(-c2cc(OC)c(OC)c(OC)c2)[nH]c1-c1ccc(Cl)cc1	-6	-5	0	9	1
CC(=O)c1cccc(OCCN2C(=O)NC(C)(C)C2=O)c1	-30*	1	0	-6	0
CC(=O)Nc1ccc(S(=O)(=O)N2CCC(N3CCN(Cc4ccc(C)cc4)C(=O)C3=O)CC2)cc1	-16	3	0	-3	2
CCCCc1cc(=O)oc2cc(C)cc(OCC(=O)N3CCC(C(=O)O)CC3)c12	-4	23	0	-4	1
Cc1nonc1C(=O)N/N=C/c1cccc(O)c1	-43*	-6	0	-1	2
CC1CCC(NC(=O)c2ccc3c(c2)N(Cc2ccccc2)C(=O)c2ccccc2S3(=O)=O)CC1 (stereo not given)	0	-3	0	0	8
Cc1oc2ccc(O)c(CN3CCCCCC3)c2c1C(=O)Nc1cccc(Cl)c1C	-2	-4	-1	1	21
Brc1ccc2[nH]ncc2c1	-32*	-6	0	6	2
CCOc1ccc(-c2nc(CSCC(=O)N3CCN(c4ccc(F)cc4)CC3)c(C)o2)cc1	3	-5	0	0	4
CCOC(=O)C1CCCN(C(=O)CC(C)c2ccccc2)C1 (stereo not given)	-33*	4	-1	3	5
CCCCCCc1cc2cc(C(=O)NCc3ccccc3)c(=N)oc2cc1O	-20	3	18	-2	3
CC1CC(C)CN(C(=O)Cn2c(SCC(=O)N3CCc4ccccc4C3)nc3ccccc32)C1 (stereo not given)	-65*	6	0	-14	1
Cc1cc(S(=O)(=O)NCCc2csc(-c3cccc(F)c3)n2)ccc1F	8	-1	0	-7	3
O=c1cc(CN2CCN(S(=O)(=O)c3ccc(Cl)cc3)CC2)nc2sc(-c3ccccc3F)nn12	-37*	-3	0	-3	-1
COc1ccccc1NS(=O)(=O)c1cccc(NC(=O)Nc2cccc(Cl)c2)c1	-39*	-13	2	-6	12
Cc1nn(C)c2c1c(-c1ccccc1)cc(=O)n2C(C)C(=O)NCCc1ccc(Cl)cc1 (stereo not given)	-3	-2	0	3	2
COc1cccc(/C=C/C(=C2/C(=O)N(c3ccccc3)N=C2C)c2ccc(Br)cc2)c1OC	-85*	-11	0	-23	0
COc1ccc(NC(=O)Cn2ncc(Cl)c(Cl)c2=O)cc1S(=O)(=O)N1CCOCC1	-40*	-12	-2	0	0
Cc1cccc(/N=C/c2sc3ccccc3c2O)n1	3	-6	10	14	52*
SMILES	D1 antagonist	D1 potentiator	TRHR agonist	TRHR PAM	D1 agonist
COc1ccc(-c2cc3ccc(O)c(CN4CCCC(C)C4)c3oc2=O)cc1OC (stereo not given)	15	-3	32*	4	2
Cc1ccc(S(=O)(=O)N(C)C)cc1NC(=O)C(C)N(C)CCOc1ccc(Cl)cc1 (stereo not given)	-19	·	-2	19	30*
CCOC(=O)c1cc(-c2ccccc2)n(CCCC(=O)Nc2cc(C)ccc2OC)c1C	3	-3	0	1	3
Cc1cc2cc(C(c3nnnn3C3CCCC3)N(Cc3cccnc3)Cc3ccco3)c(=O)[nH]c2cc1C (stereo not given)	-39*	0	0	-8	3
O=c1cc(-c2ccccc2)nc2nc(SCc3ccccc3)[nH]n12	-32*	-7	0	1	1
CSc1ncc(CN2CCCCC2C(=O)Nc2ccc(Oc3ccccc3)nc2)cn1 (stereo not given)	-31*	-6	-1	5	0
